In all, about 31,000 sequences went through this assay and about 1,400 (4.5%) were called active.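 Rule for the calls: active = median seed-adjusted z-score above 1 or below -1; inactive = the rest.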 Many of the other results were omitted from the sample, so actives are more common in it than they were.
Assay: Novel Modifiers of Survival Motor Neuron (SMN) Protein: Gene Identification via Genome-wide siRNA Screen;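 note: luminescence tracks full-length SMN protein made from the SMN2 reporter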
Conditions: HEK293T SMN2-luciferase reporter, siRNA knockdown, 72 h; actives lie on both sides
How it was run: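 Genome-wide siRNA screen (10418 genes, 3 siRNAs each, 1 pmol per well) by reverse transfection in HEK293T cells stably carrying an SMN2-luciferase reporter; luminescence after 72 hours, normalized to negative-control siRNA, log10-transformed, MAD-scored.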

| Sequence | median seed-adjusted z-score |
| --- | --- |
| AAAUCCCUUUGACACCUUUTT against DNAJB1 | 0.466 (inactive) |
| GGAUUUCCAGGGAUAUUUATT against CDKN2B | 0.0154 (inactive) |
| CACUUACGGUGUGAAAGGATT against SOX5 | 0.123 (inactive) |
| CCAGGACUUUGUUACUGCATT against TIGD6 | -0.443 (inactive) |
| CAAGCAUCUUUGUCAAAGATT against PTH2R | -0.492 (inactive) |
| GAGUGGACUGUGGAAGAUATT against RCOR1 | -1.13 (active) |
| CAAUGACUAUGAAUAAGUATT against SLC9A2 | -1.02 (active) |
| UGGACACCGUCACCAUGAATT against GPR78 | 0.607 (inactive) |
| GGUGCUACGUUAGACCAGUTT against SNRPA1 | -2.71 (active) |
| GAUCGUCUGCUGAAUACAATT against NASP | 0.133 (inactive) |
| CAGACUGAAGGGUUCCGAATT against MLH3 | 0.228 (inactive) |
| GGAUUAUUCAUUAUUACAUTT against NDUFB6 | -0.357 (inactive) |
| GGGAGACGAUUGUUCAUCATT against XPA | 2.03 (active) |
| GCAAGACAAGUGAAGUCAATT against CNBP | -1.14 (active) |
| GGUUUUGCACAGCGAGGAATT against B3GALT4 | 0.233 (inactive) |
| GAACCUCAGUUGAGUAUUUTT against RPE | 0.616 (inactive) |
| CAAAUUUCCUGUUAAUCGATT against APPL1 | 0 (inactive) |
| GAUCAUGCGUAACUACAGUTT against JUP | 0.15 (inactive) |
| CGCAGUAUGUGGACUAUGATT against NID2 | 0.283 (inactive) |
| GGAUGUAGCUGUCAACUGUTT against HSD17B10 | -0.355 (inactive) |
| GAGAUUACAUAAACGGAGATT against PARP11 | 0.192 (inactive) |
| GAACUGCAAAGACCUGUUUTT against SSU72 | -1.64 (active) |
| AAACUAACAUUCGAUUGAATT against TRIM48 | 0 (inactive) |

| Sequence | median seed-adjusted z-score |
| --- | --- |
| GGAUUGAGCGCAUCAAGGUTT against GNG7 | -0.205 (inactive) |
| CAGUGCUCAUGGAACUCUUTT against HMGCS2 | -0.465 (inactive) |
| GCAUAUGACUUGUAUUCCUTT against TFB2M | 0.206 (inactive) |
| UGGUGCUGUUGGUAAAACATT against CDC42 | -0.0938 (inactive) |
| GGGAAGAUCCUGUACAUCUTT against PER2 | -0.113 (inactive) |
| CACAGUGUUUGAGAACUAUTT against RHOA | -0.219 (inactive) |
| GGUUAUACUCGGGCAGAGATT against NDUFS5 | -1.35 (active) |
| GGUUCGAGGUAAACCCUAATT against CTPS2 | 1.08 (active) |
| CUCUAACUAUGAUCUCGUUTT against CDS1 | 0.0208 (inactive) |
| GAGCCUCUAUUAAUGGACATT against RASSF6 | -0.592 (inactive) |
| CCUUAUCGCUAGAUGUCAATT against GRM3 | -0.401 (inactive) |
| GCAACAUCCUCAUUGUAUUTT against MCHR2 | -0.658 (inactive) |
| CCAUGGAUAUGGAAACCCATT against ALPK3 | 0.365 (inactive) |
| GAAUUCACCAUUCAAGUAATT against SCYL3 | 0.665 (inactive) |
| GCCUGUCCCUAGCAUUGUUTT against CES2 | -0.47 (inactive) |
| GAGAACAUGUUGUUCCGCUTT against SSPO | 0.397 (inactive) |
| CAUCCAUUCUACAUCCGUATT against VHL | -0.0797 (inactive) |
| CUAUCCACCAUACAUUUCATT against NTM | 0 (inactive) |
| CCCUUAAUUUUGUAACAGATT against SLC7A6 | -0.0877 (inactive) |
| GGAGCAACAUUAUAGUCAATT against TGS1 | -0.564 (inactive) |
| GGACUAAAACUUUAAACUATT against POU4F2 | 1.46 (active) |
| GAUAGAUCGUUUUAAGAGATT against MST4 | 0.343 (inactive) |
| GUUCUGCCCUCAUACCCUUTT against IL9R | -1.33 (active) |

| Sequence | median seed-adjusted z-score |
| --- | --- |
| GCAUUCGAAUUAUAGAACATT against SLC16A14 | 0.464 (inactive) |
| CAAGGUUCUUGGUUGGGUATT against ZDHHC13 | -0.381 (inactive) |
| GACUGACACGGAAUAGUGUTT against ZNF286A | 0.0368 (inactive) |
| AGAUGUGACUGGCUGGUCATT against LCN12 | 0.124 (inactive) |
| GGCUGUCCUUAGUACCAGATT against CFTR | -1.23 (active) |
| GGCUCAUUUUCGCCCUGUATT against CHP2 | 0.364 (inactive) |
| CUAAAGGUCUUGUUACAUUTT against ASNS | -1.1 (active) |
| UCCAGCAAGUGGCCAAGAATT against DUPD1 | -0.406 (inactive) |
| GGCAGUGUUUAUUUACUAUTT against RHBDL2 | 0.0701 (inactive) |
| GAGUUUUUCGAGCUCAUGATT against PGS1 | 1.36 (active) |
| CACUGGAUUUGAGAGGUUATT against ABHD7 | -0.301 (inactive) |
| CAACUUUCAGAUCAGUGAATT against ARD1A | -1.05 (active) |
| GCUCAUCGUGGGUCUCCUATT against POR | 0.189 (inactive) |
| CGAGUAUGGUUUCCGCAAATT against UHMK1 | -0.269 (inactive) |
| UGGUGUCGCUGGAGAAGUATT against GPX7 | -0.971 (inactive) |
| GCAGUUCGGCAGUAUCUGUTT against PSMD6 | -1.03 (active) |
| CCCUGAUCCUAUAGCUAUUTT against ART4 | -0.0808 (inactive) |
| CCAACAUGCUAAUCACCUATT against MAP3K12 | -0.6 (inactive) |
| GCCUGAGACCAAAAACAGATT against SLC2A9 | 0.216 (inactive) |
| CACUGUUUCUUCACCGGCATT against ZDHHC22 | 0.00446 (inactive) |
| CGGUCUCACCUGCACCAAATT against SSPO | 0.397 (inactive) |
| GAACAUGUCUUUAACGGAUTT against TJP2 | 0.0668 (inactive) |
| GGACAGAGGGCAACUAUAATT against KCNV2 | -1.13 (active) |
